Where “and” joins values, the source holds several entries; their conditions need not be identical. Identical values can stand only once. Inconclusive results are not listed. Some structures have more than one record in an assay (separate samples or runs), and their calls can disagree. Calls of active or inactive are those of the source. Calls come from the whole dose curve; as a rule, active = well fitted curve in the direction sought with a large enough effect; inconclusive = small, poorly fitted or top-dose-only effect, or another doubt; inactive = no such curve, though single readings can be large; an effect the other way counts as inactive or inconclusive.
Key:
[1] = Viability qHTS for spleen associated tyrosine kinase inhibitor (SYKi) naive MV4-11 cells (AID 1963823); note: nearly all actives have a fitted effect of over 40% in size; note: potency is the fitted concentration of half-maximal effect
Summary of the method: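 In this viability screen, compounds acted on SYK inhibitor naive MV4-11 cells for three days (72 hr, 37 C). Remaining viable cells were measured by CellTiter-Glo luminescence following a 10 min room-temperature development.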

[2] = Viability qHTS for spleen associated tyrosine kinase inhibitor (SYKi) drug resistant MV4-11 cells (AID 1963824); note: nearly all actives have a fitted effect of over 35% in size; note: potency is the fitted concentration of half-maximal effect
Summary of the method: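 SYK-inhibitor-resistant MV4-11 AML cells were seeded at 500 per well onto compound and cultured 72 hours (37 °C, 5% CO2). CellTiter-Glo was then added, and after 10 min at room temperature, luminescence gave viability.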

[3] = Quantitative highthroughput screen to assess conditional lethalithy of NOMO1 cells grown in RPMI1640 with untreated serum (RPMI+s) (AID 1963876); note: nearly all actives have a fitted effect of over 35% in size; note: potency is the fitted concentration of half-maximal effect;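 for Viability: 100% = DMSO wells and 0% = empty wells without cells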
Summary of the method: (§1)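 Each medium arm—HPLM with 10% dialyzed FBS, or RPMI1640 with 5 mM glucose and 10% untreated or dialyzed FBS—was screened against an 11-point, 3-fold compound titration for 48 h at 37 °C, with CellTiter-Glo luminescence as endpoint.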

[4] = Quantitative highthroughput screen to assess conditional lethalithy of NOMO1 cells grown in RPMI1640 with dialyzed fetal bovine serum (RPMI+ds) (AID 1963877); note: nearly all actives have a fitted effect of over 30% in size; note: potency is the fitted concentration of half-maximal effect;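 for Viability: series mostly up to about 46 µM; 100% = DMSO control wells and 0% = empty wells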
Summary of the method: as §1

[5] = Quantitative highthroughput screen to assess conditional lethalithy of NOMO1 cells grown in Human Plasma-Like Medium with dialyzed fetal bovine serum (HPLM+ds) (AID 1963878); note: nearly all actives have a fitted effect of over 35% in size; note: potency is the fitted concentration of half-maximal effect;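 for Viability: 100% = DMSO wells and 0% = empty wells on each plate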
Summary of the method: as §1

[6] = Quantitative highthroughput screen to assess conditional lethalithy of P12 Ichikawa cells grown in RPMI1640 with dialyzed fetal bovine serum (RPMI+ds) (AID 1963880); settings: Potency: P12-Ichikawa viability; note: nearly all actives have a fitted effect of over 35% in size; note: potency is the fitted concentration of half-maximal effect;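 for Viability: 100% = DMSO wells and 0% = empty wells on each plate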
Summary of the method: as §1

[7] = Quantitative highthroughput screen to assess conditional lethalithy of P12 Ichikawa cells grown in RPMI1640 with untreated serum (RPMI+s) (AID 1963881); settings: Potency: viability; note: nearly all actives have a fitted effect of over 35% in size; note: potency is the fitted concentration of half-maximal effect;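 for Viability: series mostly up to about 46 µM; 100% = DMSO wells and 0% = empty wells without cells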
Summary of the method: as §1

[8] = Quantitative highthroughput screen to assess conditional lethalithy of SEM cells grown in RPMI1640 with unreated serum (RPMI+s) (AID 1963883); note: nearly all actives have a fitted effect of over 35% in size; note: potency is the fitted concentration of half-maximal effect;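 for Viability: 100% = DMSO wells and 0% = empty wells without cells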
Summary of the method: as §1

[9] = Quantitative highthroughput screen to assess conditional lethalithy of SEM cells grown in RPMI1640 with dialyzed fetal bovine serum (RPMI+ds) (AID 1963884); note: nearly all actives have a fitted effect of over 35% in size; note: potency is the fitted concentration of half-maximal effect;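 for Viability: series mostly up to about 46 µM; 100% = DMSO control wells and 0% = empty wells without cells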
Summary of the method: as §1

[10] = Cellular viability qHTS for adrenocortical cancer (ACC) cell line SW-13 (AID 1963989); settings: SW-13 ACC cells viability, CellTiter-Glo, 48 h; activity (max response): stronger effect = lower value; note: nearly all actives have a fitted effect of over 65% in size; note: potency is the fitted concentration of half-maximal effect;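 for activity (max response): cells grown in serum-free medium with ITS supplement; % is set by controls: 0 for no effect and ±100 for the full control effect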
Summary of the method: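 SW-13 cells in ITS-supplemented serum-free DMEM were plated overnight, then exposed for 48 h at 37C to compound titrations (up to 46 uM final). Viability was read by CellTiter-Glo luminescence; four-parameter logistic fits gave IC50 and efficacy.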

[11] = Cellular viability qHTS for adrenocortical cancer (ACC) cell line NCI-H295R (AID 1963990); note: nearly all actives have a fitted effect of over 60% in size; note: potency is the fitted concentration of half-maximal effect
Summary of the method: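 Luminescent ATP read-out (CellTiter-Glo, 20 min RT) after 48 h drug exposure of NCI-H295R cells; a titration up to 46 uM final. Data normalized to doxorubicin (100% inhibition) and DMSO (0%); 4-parameter fit gives IC50, max response.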

[12] = Quantitative highthroughput screen to assess conditional lethalithy of SEM cells grown in Human Plasma-Like Medium with dialyzed fetal bovine serum (HPLM+ds) (AID 1963882); note: nearly all actives have a fitted effect of over 35% in size; note: potency is the fitted concentration of half-maximal effect; for Viability: series mostly up to about 46 µM
Summary of the method: as §1

[13] = Quantitative highthroughput screen to assess conditional lethalithy of P12 Ichikawa cells grown in Human Plasma-Like Medium with dialyzed fetal bovine serum (HPLM+ds) (AID 1963879); settings: Potency: viability
Summary of the method: as §1

CC[C@@H]([C@H](C)O)n1ncn(-c2ccc(N3CCN(c4ccc(OCC5CO[C@@](Cn6cncn6)(c6ccc(F)cc6F)C5)cc4)CC3)cc2)c1=O (some centres undefined)
inactive: Potency [3] | Potency [4] | Potency [5] | Potency [6] | Potency [7] | Potency [8] | Potency [9] | activity (max response) [10] -5.54% | Potency [11]
active: Potency [1] 5.9 µM | Potency [2] 4170 nM

Fc1ccc(Cl)cc1-c1nc(Nc2ccncc2)c2nccnc2n1
inactive and 18.6 µM (active): Potency [1]
inactive: Potency [2] | Potency [3] | Potency [4] | Potency [5] | Potency [6] | Potency [7] | Potency [12] | Potency [8] | Potency [9] | activity (max response) [10] -19.5% | Potency [11]

COC(=O)N[C@H](C(=O)N[C@@H](Cc1ccccc1)[C@@H](O)CN(Cc1ccc(-c2ccccn2)cc1)NC(=O)[C@@H](NC(=O)OC)C(C)(C)C)C(C)(C)C
inactive: Potency [1] | Potency [2] | Potency [3] | Potency [4] | Potency [5] | Potency [6] | Potency [7] | Potency [12] | Potency [8] | Potency [9] | activity (max response) [10] -5.43% | Potency [11]

CC[C@@]1(O)C(=O)OCc2c1cc1n(c2=O)Cc2cc3c(CN(C)C)c(O)ccc3nc2-1
active: Potency [1] 59.6 nM and 58 nM | Potency [2] 33.2 nM | Potency [3] 526 nM | Potency [4] 526 nM | Potency [5] 332 nM | Potency [6] 74.3 nM | Potency [7] 74.3 nM | Potency [12] 166 nM | Potency [8] 93.5 nM | Potency [9] 105 nM | Potency [10] 562 nM

CCCCNc1cc(C(=O)O)cc(S(N)(=O)=O)c1Oc1ccccc1
inactive: Potency [1] | Potency [2] | Potency [3] | Potency [4] | Potency [5] | Potency [13] | Potency [12] | Potency [8] | Potency [9] | activity (max response) [10] 16.2% and -1.57% | Potency [11]

COc1ccc2cc(-c3nc(-c4ccc(S(C)=O)cc4)[nH]c3-c3ccncc3)ccc2c1 (centres undefined)
active: Potency [1] 9.34 µM and 11.6 µM | Potency [2] 9.34 µM and 13 µM | Potency [11] 28200 nM
inactive: Potency [3] | Potency [4] | Potency [5] | Potency [13] | Potency [8] | Potency [9]

Cc1cnc(Nc2cccc(CN3CCOCC3)c2)nc1Nc1cccc(S(=O)(=O)NC(C)(C)C)c1
active: Potency [1] 0.0934 µM | Potency [2] 186 nM
inactive: Potency [3] | Potency [4] | Potency [5] | Potency [7] | activity (max response) [10] -8.11% | Potency [11]

— PubChem BioAssay (NCATS)
